Results filed as inconclusive are left out. The source made the active and inactive calls. Calls come from the whole dose curve; as a rule, active = well fitted activation curve with a large enough effect; inconclusive = small, poorly fitted or top-dose-only effect; inactive = no such curve, though single readings can be large or run the other way.
Molecular target: Relaxin receptor 1 (Homo sapiens) (UniProt Q9HBX9)
Test: qHTS Assay for Agonists of the Relaxin Receptor RXFP1: RXFP1 Hit Validation; note: nearly all actives have a fitted effect of over 65% in size;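 for activation: cAMP rise lowers the TR-FRET signal in lysed cells with PDE4 inhibitor present; 0% = buffer-only basal and 100% = 29 nM porcine relaxin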
Conditions: HEK293T-RXFP1 cAMP TR-FRET, 30 min; series mostly up to 115 µM; activation: at the top concentration
Potency is the fitted concentration of half-maximal effect.

Relaxin receptor 1 (Homo sapiens), sequence (Q9HBX9 whole entry, looked up): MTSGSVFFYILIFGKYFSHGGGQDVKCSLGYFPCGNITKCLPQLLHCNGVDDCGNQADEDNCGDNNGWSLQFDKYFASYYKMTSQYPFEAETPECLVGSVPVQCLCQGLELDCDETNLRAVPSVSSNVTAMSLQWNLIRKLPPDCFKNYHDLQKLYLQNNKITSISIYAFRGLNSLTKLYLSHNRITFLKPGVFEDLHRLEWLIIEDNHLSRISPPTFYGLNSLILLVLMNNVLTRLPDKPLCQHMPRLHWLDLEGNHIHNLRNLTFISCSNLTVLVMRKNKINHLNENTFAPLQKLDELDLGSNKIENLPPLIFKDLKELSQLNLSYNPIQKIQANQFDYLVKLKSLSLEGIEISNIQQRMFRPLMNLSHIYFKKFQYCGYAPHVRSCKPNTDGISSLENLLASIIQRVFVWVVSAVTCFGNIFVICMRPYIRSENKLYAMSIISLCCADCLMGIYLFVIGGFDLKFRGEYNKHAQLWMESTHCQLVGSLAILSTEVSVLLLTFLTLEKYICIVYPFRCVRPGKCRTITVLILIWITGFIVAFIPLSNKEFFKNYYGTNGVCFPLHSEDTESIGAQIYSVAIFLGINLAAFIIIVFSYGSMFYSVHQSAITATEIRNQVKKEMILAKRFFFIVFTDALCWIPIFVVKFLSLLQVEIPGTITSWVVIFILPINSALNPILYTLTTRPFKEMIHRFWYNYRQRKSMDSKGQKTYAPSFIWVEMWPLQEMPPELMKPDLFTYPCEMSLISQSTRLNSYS

Structure (SMILES) | activation | Potency
CN(C)c1ccc(NC(=O)C2C3C=CC(C3)C2C(=O)O)cc1 (centres undefined) | -7.21% (inactive) | –
CCn1c(=O)c2sccc2n2c(CCCC(=O)NCc3cccnc3)nnc12 | 28.5% (inactive) | –
CCC1(C)Cc2c(sc3c2c2ncnn2c2nnc(SCC(=O)NCc4ccco4)n32)CO1 (centres undefined) | – | 12.3 µM (active)
COC(=O)CCNC(=O)Cn1cnc2sc3c(c2c1=O)CCCC3 | 24.4% (inactive) | –
Cc1noc(NS(=O)(=O)c2ccc(N3Cc4ccccc4C3=O)cc2)c1C | – | 11.9 µM (active)
CCNc1nc(NCC)nc(N(C)/N=C/c2ccco2)n1 | 7.3% (inactive) | –
N#C/C(=C\c1c(N2CCC(C(N)=O)CC2)nc2ccccn2c1=O)C(=O)NC1CCCCC1 | 24.3% (inactive) | –
O=C(CN1C(=O)c2cccc3cccc(c23)C1=O)NCCN1CCOCC1 | 28.1% [at 45 µM] (inactive) | –
Cc1ccc(C(=O)Nc2cccc(C(F)(F)F)c2)cc1NC(=O)c1cnnc2ccccc12 | 7.81% (inactive) | –
CC1CCN(S(=O)(=O)c2ccc3nc(N4CCN(c5ccccc5)CC4)ccc3c2)CC1 | – | 12.3 µM (active)
O=C(Nc1ccccc1C(=O)NCc1ccc(Cl)cc1)c1ccco1 | -6.16% [at 125 µM] (inactive) | –
Cc1ccnc(NS(=O)(=O)c2ccc(N3C(=O)c4ccccc4C3=O)cc2)n1 | – | 18.8 µM (active)
CCN(CC)c1ccc(S(=O)(=O)N2CCOCC2)cc1NC(=O)CSc1nncn1C | – | 12.3 µM (active)
Cc1ccc(C(=O)Nc2ccccc2C(N)=O)o1 | -4.18% [at 125 µM] (inactive) | –
CCOc1ccccc1NC(=O)CSc1ccc2nnc(-c3cccnc3)n2n1 | 29% (inactive) | –
Cc1c(CCOC(=O)c2cc([N+](=O)[O-])ccc2Cl)sc[n+]1CCCCS(=O)(=O)[O-] | 7.88% (inactive) | –
Cc1cccn2c(=O)c3cc(C(=O)NCCN4CCOCC4)c(=N)n(CCCN4CCOCC4)c3nc12 | 20.9% (inactive) | –

Structure (SMILES) | activation | Potency
CCc1ccc2n(-c3ccc(OC)cc3)c([S-])c(C(=O)Nc3cc(C)cc(C)c3)[n+]2c1 | – | 24.5 µM (active)
CN1CCN(C(=O)CCc2nnc3ccc(N4CCC5(CC4)OCCO5)nn23)CC1 | 19% (inactive) | –
CC(C)c1ccccc1NC(=O)c1ccccc1NC(=O)C1CCCCC1 | 5.99% [at 125 µM] (inactive) | –
S=c1nc[nH]c2c1[nH]c1ccccc12 | – | 6.9 µM (active)
CCN(CC)CCCCCC(=O)Nc1ccccc1C(=O)Nc1ccccc1 | -3.6% [at 125 µM] (inactive) | –
CC(=O)CCCCn1c(=O)c2c(ncn2C)n(C)c1=O | 27.5% (inactive) | –
Nc1c(S(=O)(=O)O)cc(NC(=O)c2ccccc2)c2c1C(=O)c1ccccc1C2=O | 10.9% [at 45 µM] (inactive) | –
Nc1cc2ccncc2c2ccccc12 | 5.74% (inactive) | –
Cc1cc(C)c(C(=O)CSc2n[nH]c(=O)n2C2CC2)cc1C | -3.14% (inactive) | –
Nc1c(Cl)cc(-c2[nH]c3cc(C(=O)NCCO)ccc3c(=O)c2O)cc1Cl | – | 34.6 µM (active)
Cc1ccc(CN(C)C(=O)c2ccccc2NC(=O)c2ccccc2)o1 | -3.25% [at 125 µM] (inactive) | –
CCOc1ccc2cc(C#N)c(SCC(=O)NC(C)CC)nc2c1 (centres undefined) | – | 4.88 µM (active)
Cc1cc(C(=O)COC(=O)Cn2cnc3c2c(=O)n(C)c(=O)n3C)c(C)n1C | – | 30.9 µM (active)
Cc1cc(C)nc(NS(=O)(=O)c2ccc(NC(=O)c3nn(-c4ccccc4)ccc3=O)cc2)n1 | – | 24.5 µM (active)
COc1ccc(CC(=O)N/N=C/c2cccnc2)cc1OC | -6.39% (inactive) | –
O=C(O)CCC(=O)N1CCN(c2nc(-c3ccccc3Cl)c3cc(Br)ccc3n2)CC1 | 28.4% [at 45 µM] (inactive) | –
CCc1nn(CC(=O)NCCCN2CCOCC2)c(=O)c2cc3sccc3n12 | 27.9% (inactive) | –
